# Source: PubChem (National Center for Advancing Translational Sciences (NCATS))
# HT1080 IDH1KD tx – qHTS for induction of synthetic lethality in tumor cells producing 2HG: qHTS for the HT-1080-IDH1KD cell line. HT-1080 IDH1 knockdown viability, ATP luminescence, 48 h. 360,000 compounds, 2% hits. Potency, µM (doses to about 46.1 µM), inactives show at the top dose activity, negative = toxicity, usual class: cytotoxic;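 further: potency means the concentration at half of the fitted maximal effect; 0% = DMSO wells and -100% = cell-free medium wells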
#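 Luminescent ATP read-out (CellTiter-Glo, 10 min at room temperature) after 48 h compound exposure at 37 °C gave viability of IDH1-knockdown HT-1080 cells. Activity was normalised to DMSO and cell-free wells, then fitted as concentration-response curves.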
# TDP1 cell noCPT – qHTS for Inhibitors of human tyrosyl-DNA phosphodiesterase 1 (TDP1): qHTS in cells in absence of CPT; AID 686978, 2013; Potency, µM (series often up to 46.2 µM), for inactives: at the top dose activity change, negative = growth inhibition, actives largely listed as inhibitors; DT40 Tdp1-/- hTDP1 cells, no CPT, ATP luminescence, 48 h; 420,000 compounds, 15% hits; further: potency means the concentration at half of the fitted maximal effect; nearly all actives have a fitted effect of over 55% in size
#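 Growth kinetics read by CellTiter-Glo luminescence after ≥48 hr at 37 °C. Cells: DT40 Tdp1-/- stably carrying human TDP1, 400 per well, compound exposure in the absence of CPT (DMSO vehicle).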
# IL-1B inflam inh – qHTS for Inhibitors of Inflammasome Signaling: IL-1-beta AlphaLISA Primary Screen; THP-1 LPS/ATP IL-1B secretion, AlphaLISA, 16 h; stronger effect = lower value; activity change, % at 57.5 µM; 360,000 compounds, 4.7% hits; in the data active means activity change below about -50%; inconclusive means mostly about -30% to -49%
#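 Secreted IL-1B measured by AlphaLISA bead assay after 16 h compound exposure of THP-1 cells; compounds (final up to 57.5 uM) added 1 h before LPS (250 ng/mL) and ATP (1.25 mM) stimulation; lower signal means less secretion.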
# DT40 TDP1 CPT – qHTS for Inhibitors of human tyrosyl-DNA phosphodiesterase 1 (TDP1): qHTS in cells in presence of CPT; Potency, µM (titrated, usually from 46.2 µM), for the others: at the top dose activity change, negative = growth inhibition, usual class: inhibitors; AID 686979, 2013; 420,000 compounds, 12% hits; chicken DT40 Tdp1-/-;hTDP1 cells + 20 nM CPT, ATP luminescence, 48 h; further: potency means the concentration at half of the fitted maximal effect; nearly all actives have a fitted effect of over 55% in size
#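 Chicken DT40 Tdp1-/- cells complemented with human TDP1, 400 cells/well, exposed to compounds plus 20 nM camptothecin for at least 48 h at 37 C; viability read as ATP content by CellTiter-Glo luminescence.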
# HT1080-NT tox – qHTS for induction of synthetic lethality in tumor cells producing 2HG: qHTS for the HT-1080-NT fibrosarcoma cell line. HT-1080-NT fibrosarcoma viability, CellTiter-Glo ATP luminescence, 48 h. Potency, µM (highest dose often 46.1 µM), for inactives: at the top dose activity, negative = less viability, most hits filed as cytotoxic. 360,000 compounds, 1.6% hits. AID 686970, 2013;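 further: NT is the 2HG producing partner of a matched IDH1 knockdown line; potency means the concentration at half of the fitted maximal effect; 0% = DMSO-treated cells and -100% = media-only wells without cells; nearly all actives have a fitted effect of over 55% in size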
#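 A 48-hour cytotoxicity screen used HT-1080-NT cells plated 2 hours before compound delivery. ATP-based CellTiter-Glo luminescence measured viability, normalized to DMSO and no-cell controls.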
# Starred values were filed as active, the others as inactive; i = inactive; ? = inconclusive; nt = no result shown; [ ] = remark or other dose. Sampled rows, rich in hits. Any-hit rate of the full collection: about 19%. Unless noted, the call rests on the fitted dose curve; in most records, active means well fitted curve in the direction sought with a large enough effect; inconclusive means small, poorly fitted or top-dose-only effect, or another doubt; inactive means no such curve, though single readings can be large; an effect the other way counts as inactive or inconclusive. Unless noted, on the % scale 0 is the no-effect control and ±100 the full control effect.
SMILES,HT1080 IDH1KD tx,TDP1 cell noCPT,IL-1B inflam inh,DT40 TDP1 CPT,HT1080-NT tox
CC(OC(=O)CNC(=O)c1ccc2ccccc2c1)C(=O)N(C)C1CCCCC1 (stereo not given),5.3%,-13.3%,-4.9,-14.7%,6.1%
Cc1ccc2[nH]c3c(NCCN4CCOCC4)ncnc3c2c1,-16.0%,?,-5.2,?,-7.8%
Cc1ccccc1C(=O)Nc1ccccc1,nt,0.6%,-4.4,6.5%,nt
COc1cc(/C=C/C(=O)Nc2ccc(S(=O)(=O)Nc3ncccn3)cc2)ccc1OCC#N,0.0%,?,-18.1,0.6%,2.9%
C/C(=N\NC(=S)Nc1cccc(C)c1)c1ccccc1,1.2%,1.12µM*,9.7,2.82µM*,-0.9%
O=C(CCS(=O)(=O)c1ccccc1)Nc1nc(-c2cccs2)cs1,-16.4%,20.6µM*,-74.1*,?,-10.0%
COc1ccc(-c2nc3ccc(C(=O)NCCCN4CCOCC4)cc3nc2-c2ccc(OC)cc2)cc1,-9.6%,23.1µM*,-7.8,?,-16.4%
COc1cc(C(=O)NCC(c2cccnc2)N2CCN(c3ccc(F)cc3)CC2)cc(OC)c1OC (stereo not given),-9.2%,20.6µM*,16.1,?,0.1%
CCCn1c(NCc2c[nH]c3ccccc23)nc2ccccc21,-9.5%,?,-52.4*,?,-1.5%
Cc1ccc(S(=O)(=O)N(C)CC(=O)N2CCCCCC2)cc1,0.6%,-27.1%,-12.1,2.4%,-1.5%
CCOC(=O)c1ccc(N2CCN(c3ccccc3F)CC2)c(NC(=O)Nc2cccc(OC)c2)c1,-4.1%,5.8µM*,-2.8,13µM*,-7.4%
O=C(NCCC1=CCCCC1)c1cnccn1,1.6%,-23.7%,3.3,-12.3%,-0.4%
CCN(CC)S(=O)(=O)c1cccc(NC(=O)c2ccc(-n3nc(C)cc3C)cc2)c1,0.1%,23.1µM*,?,?,-5.7%
COc1ccc(CN2C(=O)C(CC(=O)NCC3CCCCC3)CC(C(=O)N(C(C)C)C(C)C)=C2C)cc1 (stereo not given),3.4%,?,6.8,?,-1.9%
Cc1cc(Cl)ccc1OCCCC(=O)OCC(=O)Nc1cccc(S(N)(=O)=O)c1,3.8%,2.4%,18.9,9.8%,-6.4%
CC[C@]12c3[nH]c4cc(CCC(=O)N(C)C)ccc4c3CCN1C(=O)[C@@H](CC(=O)NCC13CC4CC(CC(C4)C1)C3)C[C@@H]2C(=O)N1CCN(C(=O)c2ccco2)CC1,?,16.4µM*,6.2,?,-25.3%
Cc1ccc2c(c1)N(Cc1cccc(C#N)c1)C=NS2(=O)=O,-8.1%,?,-26.6,-0.3%,-5.9%
O=C(CCc1nc2ccccc2c(=O)[nH]1)N1CCN(C/C=C/c2ccccc2)CC1,-18.0%,6.51µM*,23.4,7.31µM*,-1.6%
O=C(Nc1ccc2ncccc2c1)c1ccccc1Br,0.1%,?,-22.7,-20.7%,-10.7%
CCOC(=O)C1=CCN(S(=O)(=O)c2ccccc2F)C1c1ccc(Cl)c(Cl)c1 (stereo not given),?,?,40.7,?,?
O=C(NN=Cc1cc([N+](=O)[O-])ccc1O)c1cccc2ccccc12,6.51µM*,7.31µM*,65.1,7.31µM*,?
O=C(OCC(=O)N1CCN(c2ccccc2)CC1)c1ccc[n+]([O-])c1,9.9%,-19.5%,9.8,19.7%,10.7%
COc1ccc(-c2sc3cc(OC)c(OC)cc3c2-c2ccc(O)cc2)cc1,?,?,-53.8*,?,?
Clc1ccc(Cc2ccccn2)cc1,7.3%,3.8%,-5.2,-10.0%,10.8%
Cc1cc2cc(NC(=O)c3ccco3)ccc2[nH]1,4.4%,-7.6%,?,-1.7%,0.1%
SMILES,HT1080 IDH1KD tx,TDP1 cell noCPT,IL-1B inflam inh,DT40 TDP1 CPT,HT1080-NT tox
Cc1ccc(C)c(NC(=O)CN(C)C(=O)c2ccc3[nH]c4c(c3c2)CC(C)CC4)c1 (stereo not given),?,?,-54.5*,?,?
CCCCn1nc(C(=O)NCC(c2cccs2)N2CCOCC2)c2ccccc2c1=O (stereo not given),-1.0%,20.6µM*,5.7,?,0.3%
O=C(CCn1ccc2cc(S(=O)(=O)N3CCCC3)ccc21)NCc1ccccc1,-8.7%,-7.2%,29.6,-28.6%,1.4%
COc1ccc(NC(=O)CCS(=O)(=O)c2nc(-c3cccs3)cc(C(F)(F)F)n2)cc1,nt,5.17µM*,nt,4.61µM*,nt
COC(=O)C1CCN(Cc2ccc3c(c2)CN(C(=O)C2Cc4ccccc4O2)CCO3)CC1 (stereo not given),nt,-14.5%,nt,17.1%[9.04 µM],nt
Cc1ccc(C(=O)NC(=S)Nc2cccc(NC(=O)c3ccccc3)c2)cc1[N+](=O)[O-],0.8%,16.4µM*,-7.3,?,-0.8%
Cc1ccc(-c2csc(NCCn3c(-c4ccncc4)nc4cc(C(F)(F)F)ccc43)n2)cc1,0.6%,?,?,29.1µM*,-2.4%
NC(=O)c1sc2nc3c(c(-c4ccc(Cl)cc4)c2c1N)CCCC3,?,?,-17.3,?,?
CCN(CC)c1ccc(NC(=O)CN2CCN(c3nc(C)cc(C)n3)CC2)cc1,-20.7%,16.4µM*,?,?,-26.5%
C=CCNc1ncnc2c1[nH]c1ccc(C)cc12,?,20.6µM*,-101.5*,29.1µM*,?
COC(=O)[C@]12CCCCC=C1N(Cc1ccc3c(c1)OCO3)C(=O)[C@H](CC(=O)N1CCSCC1)C2,3.1%,?,0.0,?,4.1%
CC(=O)Nc1ccc(NC(=O)C(C)OC(=O)CNS(=O)(=O)c2ccc(Br)cc2Cl)cc1 (stereo not given),-3.5%,23.1µM*,i,-12.6%,-0.7%
CCCc1c(OCCCOc2ccc(OCC(=O)O)cc2)ccc(CC=O)c1O,nt,-4.3%,nt,8.2%,nt
CC(=O)NS(=O)(=O)c1ccc(NC(=O)C(Sc2ccccc2)c2ccccc2)cc1 (stereo not given),4.5%,-17.8%,37.4,9.1%,10.3%
NNC(=O)CN1C(c2cccc(Cl)c2)=Nc2ccc(Br)cc2C1c1ccccc1 (stereo not given),-15.0%,?,-28.9,?,-13.0%
COc1cccc2sc(NN)nc12,?,?,-0.6,?,-22.1%
CCCC(=O)Nc1ccccc1-c1nnn(CC(=O)Nc2ccc(OCC)cc2)n1,-23.1%,20.6µM*,18.2,?,-7.8%
CCN(CC)S(=O)(=O)c1cccc(NC(=O)CCNC(=O)NC23CC4CC(CC(C4)C2)C3)c1,-21.2%,?,-21.8,?,-13.6%
COC(=O)/C=C1\N/C(=N/c2nc(C)c3cc(OC)ccc3n2)NC1=O,?,9.2µM*,15.3,11.6µM*,-24.2%
O=C(CSc1ccc(Br)cc1)Nc1ccc(N2CCOCC2)cc1,-3.5%,1.4%,4.0,-13.7%,1.3%
COc1ccc(NC(=O)CN2C(=O)c3ccccc3S2(=O)=O)cc1OC,-1.2%,0.7%,-82.6*,1.4%,19.4%
